Cy5 interf NS3h: counter-screen for HCV NS3 helicase inhibitors: fluorescence interference | hit rate 6% among 16,000 | fluorescence interference ratio at 100 µM | Cy5-dT15 DNA with NS3h; actives lie on both sides; signal over control mean, under 1 quenches;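 active = compound fluorescence over control fluorescence at most 0.8, a quencher, or at least a set upper limit, an enhancer; inactive = ratio between 0.8 and the set upper limit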
HCV NS3h FP: hepatitis C NS3 helicase inhibition, primary screen; hit rate 1.6% among 16,000; inhibition, % at 100 µM; NS3h Cy5-dT15 DNA binding, fluorescence polarization;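 active = inhibition above the average over every tested compound plus 3 SD, cut at about 40% in these data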
A number is an active result; i = inactive. Sampled rows, rich in hits. Any-hit rate of the full collection: about 7.6%.

SMILES	Cy5 interf NS3h	HCV NS3h FP
COCCOC(=O)C1=C(C)NC(C)=C(C(=O)OCCOC)C1c1ccc(-c2cccc(Cl)c2Cl)o1	i	i
CCOC(=O)COc1ccc(/C=C2\C(=O)NN(c3ccc(Cl)c(Cl)c3)C2=O)cc1OC	0.8	i
CCOC(=O)N(Cc1ccccc1)C(C(=O)O)C(C(=O)O)N(Cc1ccccc1)C(=O)OCC (stereo not given)	i	i
C/C(=N/N=C1\NC(=O)C(CC(=O)Nc2ccccc2)S1)c1ccc(O)cc1O (stereo not given)	i	i
CCc1ccc(S(=O)(=O)Nc2ccc(OC(=O)c3ccc(Cl)cc3)cc2)cc1	i	i
O=C(Nc1ccc(/C=C/C(=O)c2cccs2)cc1)c1ccc(Br)cc1	i	i
CC(=O)c1ccc(NC(=S)NC(NC(=O)c2ccc(C)cc2)C(Cl)(Cl)Cl)cc1 (stereo not given)	i	i
C/C(=N/N=C\c1cccc([N+](=O)[O-])c1)C1C(=O)c2ccccc2C1=O	0.62	i
Cc1ccc(S(=O)(=O)N2CCN(Cc3ccccc3[N+](=O)[O-])CC2)cc1	i	i
O=C1OC(c2ccccc2F)=N/C1=C\c1ccc(Br)cc1	i	i
O=C(Nc1ccc(NC(=O)c2ccc(Cl)cc2Cl)cc1)c1ccc(Cl)c(Cl)c1	i	i
Cc1ccc(NC(=O)CN(c2cc(Cl)cc(Cl)c2)S(C)(=O)=O)cc1	i	i
CCCOc1cccc(C(=O)Nc2ccc(C)cc2[N+](=O)[O-])c1	i	i
NC(=O)c1cc2nc(-c3cccs3)cc(C(F)(F)F)n2n1	0.66	i
COc1ccc(OC)c(NC(=O)CN(c2ccccc2)S(=O)(=O)c2ccccc2[N+](=O)[O-])c1	0.75	i
CCOc1ccc2ccc(OCC)c(/C=C3/SC(=S)NC3=O)c2c1	i	i
O=C1C2CCCCC2C(=O)N1c1nc2ccccc2s1 (stereo not given)	i	i
C=CCn1c(SCC(=O)O)nnc1-c1ccc(OC)cc1	i	i
COc1ccc(C2C(=C(O)c3ccccc3)C(=O)C(=O)N2c2nc3ccccc3s2)c(OC)c1 (stereo not given)	i	i
CCOc1cc(C=C2C(=O)NC(=O)NC2=O)ccc1OCCOc1ccccc1C	i	i
COC(=O)CC12CC3CC(C1)CC(CC(=O)OC)(C3)C2	i	i
Cc1cc(Nc2ccccc2)n(C(=O)c2ccc([N+](=O)[O-])cc2)n1	0.74	i
CCN1C(=O)/C(=C\c2ccccc2OCc2cccc3ccccc23)SC1=S	i	i
CCc1ccc(N2C(=O)/C(=C/c3ccc(O)c(Cl)c3)C(=O)NC2=S)cc1	i	i
CC(=O)Nc1ccc(NC(=O)c2ccc(C(F)(F)F)cc2)cc1	0.76	i
SMILES	Cy5 interf NS3h	HCV NS3h FP
CCOC(=O)c1sc(NC(=O)c2ccc(Cl)cc2Cl)nc1C	0.64	i
C=CCCCC(=O)Nc1ccc(-c2ccc(NC(=O)CCCC=C)cc2)cc1	i	i
Cc1ccc(OCC(=O)N2CCCc3ccccc32)c(C)c1	i	i
O=C1CSC(=S)N1N1C(=O)C2C3C=CC(C3)C2C1=O (stereo not given)	i	i
CCC1=NN(C(=O)c2cccc(C)c2O)C(O)(c2ccc(Br)cc2)C1 (stereo not given)	0.77	i
CC1CC(C)CN(C(=O)c2ccc(Cl)cc2)C1 (stereo not given)	i	i
CC1CCN(Cn2[nH]c(=O)ccc2=O)CC1	i	i
COc1cc2ccccc2cc1C(=O)Nc1ccc2c(c1)C(=O)N(C)C2=O	i	i
O=C(CCNc1ccc(F)cc1)c1cccs1	i	i
O=[N+]([O-])c1cccc(C2=Nc3ccc([N+](=O)[O-])cc3ON2)c1	0.74	i
O=C(c1cc(Cl)ccc1Cl)N(Cc1ccccc1)c1ccccn1	0.62	i
O=C(CSc1nc2ccc([N+](=O)[O-])cc2[nH]1)Nc1ccc2c(c1)OCO2	0.605	i
CC(=O)c1ccc(NC(=S)NC(NC(=O)c2ccc(Cl)cc2Cl)C(Cl)(Cl)Cl)cc1 (stereo not given)	i	i
CCCCNC(=O)/C(=C/c1ccccc1)NC(=O)c1ccc(OC)cc1	i	i
Cc1ccc(C2C3=C(CC(C)(C)CC3=O)OC3=C2C(=O)CC(C)(C)C3)o1	0.67	i
COc1ccc(-n2c(C)cc(/C=C(\C#N)C(=O)Nc3ccc(F)cc3)c2C)cc1	i	i
CC(=O)NC(c1ccc(C)cc1)c1c(OC(C)=O)ccc2ccccc12 (stereo not given)	i	i
O=C(COc1ccc2c(c1)oc(=O)c1ccccc12)c1ccccc1	1.4	i
O=C(COc1ccc(Cl)cc1)Nc1ccc2oc(-c3ccccc3F)nc2c1	i	i
O=C(NC(=S)Nc1ccc(-c2nc3ncccc3o2)cc1)c1ccco1	i	i
O=C(O/C(=C/c1nccn1Cc1ccc(Cl)cc1)c1ccccc1)c1ccccc1	1.2	i
CN(C)c1ccc(C(=O)N2CCN(c3ccc(F)cc3)CC2)cc1	0.75	i
CC(C)(C)NC(=O)CCNS(=O)(=O)c1ccccc1[N+](=O)[O-]	i	i
CC(=O)Nc1ccc(NC(=S)NC(NC(=O)c2ccc(C)cc2)C(Cl)(Cl)Cl)cc1 (stereo not given)	0.67	i
O=C1NN(c2ccccc2)C(=O)/C1=C/c1ccc(OCc2ccccc2F)cc1	i	i
O=C(COc1ccc2c(c1)oc(=O)c1ccccc12)OCc1ccccc1	i	i

Compound activity deposited in PubChem by Milwaukee Institute for Drug Discovery.
